What all share (assay): NCI-60 one-dose screen, 48 h (100 = growth as untreated, 0 = no growth, -100 = all killed)
One assay deals with SK-MEL-2 melanoma. Particulars: 10 µM unless noted.
A further assay concerns EKVX NSCLC. Conditions: 10 µM unless noted.
For the next assay, the system named is SN12C renal. Particulars: 10 µM unless noted.
The subject of a further assay is UO-31 renal. Particulars: 10 µM unless noted.
A further assay has as its system TK-10 renal. Conditions: 10 µM unless noted.
In the next assay the test system is ACHN renal. Particulars: 10 µM unless noted.
A further assay concerns A498 renal. Particulars: 10 µM.
Another assay relates to HL-60(TB) leukemia. Particulars: 10 µM unless noted.
A further assay relates to CCRF-CEM leukemia. Conditions: 10 µM unless noted.
The test system of the next assay is MOLT-4 leukemia. Particulars: 10 µM unless noted.
The test system of another assay is SR leukemia. Particulars: 10 µM unless noted.
The next assay deals with RPMI-8226 leukemia. Particulars: 10 µM unless noted.
In a further assay the test system is OVCAR-8 ovarian. Particulars: 10 µM unless noted.
For another assay, the system named is OVCAR-5 ovarian. Particulars: 10 µM unless noted.
The next assay concerns OVCAR-4 ovarian. Conditions: 10 µM unless noted.
The test system of the next assay is SK-OV-3 ovarian. Particulars: 10 µM unless noted.
The test system of another assay is OVCAR-3 ovarian. Conditions: 10 µM unless noted.
The subject of the next assay is HS 578T breast. Conditions: 10 µM unless noted.
For another assay, the system named is IGROV1 ovarian. Conditions: 10 µM unless noted.

The panel holds about 83,000 compounds, 20% with a hit somewhere; the sample as a whole holds those more often.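 Single-dose data. Exposure time 48 hours. Values below 10 considered active.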 Unmarked numbers belong to inactive results. Calls of active or inactive are those of the source.

In the case of `COc1ccc2c(c1)c(-c1nc(-c3cn(C)c4ncccc34)cs1)cn2CCN1CCOCC1`, the growth in the assay on SK-MEL-2 melanoma was 56%; with EKVX NSCLC, 61.1%; in the assay with SN12C renal, 34.3%; with UO-31 renal, 3.02% (active); with TK-10 renal, 49.4%; in the assay with ACHN renal, 32.1%. Besides, the growth in the assay with A498 renal is 76.1%; in the assay on HL-60(TB) leukemia, 31.3%; in the assay on CCRF-CEM leukemia, 31.1%; with MOLT-4 leukemia, 33.5%; in the assay with SR leukemia, 39.1%; with RPMI-8226 leukemia, 13.3%. For the same molecule, the growth with OVCAR-8 ovarian is 29.2%; with OVCAR-5 ovarian, 78.2%; in the assay on OVCAR-4 ovarian, 42%; in the assay with SK-OV-3 ovarian, 85.1%; in the assay on OVCAR-3 ovarian, 47.9%; in the assay with HS 578T breast it was 31.4%.

For `COC(=O)CCc1c[nH]c2ccc(N(CCCl)CCCl)cc12`, the growth in the assay on SK-MEL-2 melanoma is 121%; with EKVX NSCLC it was 96.6%; in the assay on SN12C renal it was 36.6%; in the assay on UO-31 renal, 19.5%; with TK-10 renal, 90%; with ACHN renal, 12.6%. For the same molecule, the growth is 84.3% in the assay with A498 renal; 17.5% in the assay on HL-60(TB) leukemia; 23.1% in the assay on MOLT-4 leukemia; 12.7% in the assay on SR leukemia; 86.3% with RPMI-8226 leukemia; 56.1% with OVCAR-8 ovarian. For the same molecule, the growth in the assay on OVCAR-5 ovarian was 80.3%; in the assay on OVCAR-4 ovarian it was 79.7%; in the assay on SK-OV-3 ovarian, 66.4%; in the assay with IGROV1 ovarian, 65.6%; in the assay with OVCAR-3 ovarian, 80.3%.

On to `CC1(C)C(C(=O)c2cn(CCCCF)c3ccccc23)C1(C)C`, for which the growth with SK-MEL-2 melanoma was 86.4%; with EKVX NSCLC it was 88.7%; in the assay with SN12C renal, 103%; in the assay with UO-31 renal, 95.2%; in the assay with TK-10 renal it was 102%; in the assay with ACHN renal, 115%. Besides, the growth is 92.9% in the assay on A498 renal; 76% in the assay with HL-60(TB) leukemia; 87.1% in the assay with CCRF-CEM leukemia; 77.8% with MOLT-4 leukemia; 77.9% in the assay with SR leukemia; 81.5% with RPMI-8226 leukemia. For the same molecule, the growth in the assay on OVCAR-8 ovarian is 82%; in the assay with OVCAR-5 ovarian it was 103%; with OVCAR-4 ovarian, 107%; in the assay on SK-OV-3 ovarian, 102%; with IGROV1 ovarian it was 114%; with OVCAR-3 ovarian it was 105%. For the same molecule, the growth in the assay on HS 578T breast was 88.5%.

With `COC(=O)CC[C@H](Cc1ccccc1)NC(=O)c1csc([C@@H](C[C@H](C(C)C)N(C)C(=O)[C@@H](NC(=O)[C@H]2CCCCN2C)C(C)C)OC(C)=O)n1`, the growth in the assay with SK-MEL-2 melanoma was 54.1%; in the assay on EKVX NSCLC it was 44.1%; with SN12C renal, 43.8%; with UO-31 renal, 49.7%; in the assay on TK-10 renal, 42.5%; with ACHN renal it was 23.9%. Moreover, the growth in the assay with A498 renal was 5.63% (active); in the assay with HL-60(TB) leukemia, 4.63% (active); in the assay with CCRF-CEM leukemia it was 19.8%; in the assay with MOLT-4 leukemia, 9.45% (active); in the assay with SR leukemia it was 13.9%; in the assay with RPMI-8226 leukemia, 37.3%. The growth is 28.1% in the assay on OVCAR-8 ovarian; 76.2% with OVCAR-5 ovarian; 52.3% in the assay on OVCAR-4 ovarian; 35.4% in the assay with SK-OV-3 ovarian; 15.3% in the assay with IGROV1 ovarian; -3.19% (active) in the assay on OVCAR-3 ovarian. Moreover, the growth in the assay with HS 578T breast is 38.2%.

For `CC1(C)N=C(N)N=C(N)N1c1ccc(CCCCc2ccc(Cl)c(S(=O)(=O)F)c2)c(Cl)c1`, the growth was 38.7% in the assay on SK-MEL-2 melanoma; 45.3% with EKVX NSCLC; 24.6% in the assay with SN12C renal; 27.3% in the assay on UO-31 renal; 41.7% in the assay with TK-10 renal; 28.2% in the assay with ACHN renal. Moreover, the growth with A498 renal was 69.6%; with HL-60(TB) leukemia it was -43.9% (active); in the assay with CCRF-CEM leukemia, 3.5% (active); in the assay on MOLT-4 leukemia, -33.1% (active); with RPMI-8226 leukemia it was -24.2% (active); with OVCAR-8 ovarian, 5.53% (active). Further, the growth in the assay on OVCAR-5 ovarian is 44.9%; with OVCAR-4 ovarian it was 35.8%; with SK-OV-3 ovarian, 57.4%; with OVCAR-3 ovarian it was 29.5%; in the assay on HS 578T breast, 75.3%.

For `COC(=O)[C@@H](C)C[C@H](Cc1ccccc1)NC(=O)c1nc([C@@H](C[C@H](C(C)C)N(C)C(=O)[C@@H](NC(=O)[C@H]2CCCCN2C)C(C)C)OC(C)=O)sc1C(C)C`, the growth with SK-MEL-2 melanoma is 20%; with EKVX NSCLC, 31.2%; with SN12C renal, 10.8%; with UO-31 renal, 18.3%; with TK-10 renal, 45%; in the assay with ACHN renal, 18.4%. In addition, the growth was -9.92% (active) with A498 renal; -45.5% (active) in the assay with HL-60(TB) leukemia; 7.31% (active) in the assay with CCRF-CEM leukemia; 5.59% (active) with MOLT-4 leukemia; 3.18% (active) in the assay on SR leukemia; 27.1% in the assay on OVCAR-5 ovarian. Also, the growth is 41.6% in the assay on OVCAR-4 ovarian; 26.8% in the assay on SK-OV-3 ovarian; 19.8% in the assay on IGROV1 ovarian; -22.9% (active) in the assay on OVCAR-3 ovarian; 4.24% (active) in the assay on HS 578T breast.

For `CCOC(=O)[C@@H](C)C[C@H](Cc1ccccc1)NC(=O)c1csc([C@@H](C[C@H](C(C)C)N(C)C(=O)[C@@H](NC(=O)[C@H]2CCCCN2C)C(C)(C)C)OC(C)=O)n1`, the growth in the assay on SK-MEL-2 melanoma is 1.39% (active); with EKVX NSCLC it was 31.5%; with SN12C renal, 13.3%; with UO-31 renal, 20.6%; in the assay on TK-10 renal it was 49.2%; in the assay on ACHN renal, 17.1%. Besides, the growth with A498 renal was -11.4% (active); in the assay on HL-60(TB) leukemia, -33.2% (active); in the assay with CCRF-CEM leukemia it was 1.8% (active); with MOLT-4 leukemia, 7.61% (active); in the assay on SR leukemia it was 3.63% (active); in the assay with RPMI-8226 leukemia, 11.9%. The growth is 32.3% in the assay with OVCAR-5 ovarian; 42.7% in the assay on OVCAR-4 ovarian; 13.2% with SK-OV-3 ovarian; 18.1% with IGROV1 ovarian; -6.79% (active) with OVCAR-3 ovarian; 6.42% (active) with HS 578T breast.

For `COC(=O)[C@@H](C)C[C@H](Cc1ccccc1)NC(=O)c1csc(CC[C@H](C(C)C)N(C)C(=O)[C@@H](NC(=O)[C@H]2CCCCN2C)C(C)C)n1`, the growth in the assay on SK-MEL-2 melanoma was 35.7%; in the assay with EKVX NSCLC, 40.8%; in the assay on SN12C renal it was 36.5%; in the assay on UO-31 renal, 48.8%; with TK-10 renal, 60.5%; in the assay on ACHN renal, 45.2%. Also, the growth was 0.74% (active) with A498 renal; -34.4% (active) in the assay on HL-60(TB) leukemia; 13.8% in the assay with CCRF-CEM leukemia; 14.4% in the assay on MOLT-4 leukemia; 15.9% with SR leukemia; 20.6% with OVCAR-8 ovarian. The growth in the assay with OVCAR-5 ovarian was 54%; in the assay with OVCAR-4 ovarian, 53.2%; in the assay with SK-OV-3 ovarian it was 37.7%; in the assay on IGROV1 ovarian it was 32.4%; in the assay with OVCAR-3 ovarian, -5.55% (active); in the assay with HS 578T breast it was 33.2%.

(Values after PubChem BioAssay (NCI).)
